Laboratory results published in PubChem BioAssay (Tox21).
Inconclusive results are not listed. Entries that show only a call come without a potency. The source holds several records for some structures; these can differ, active in one and inactive in another. Calls of active or inactive are those of the source. Calls come from the whole dose curve; as a rule, active = well fitted curve in the direction sought with a large enough effect in the repeat runs; inconclusive = weak or mixed curves; inactive = no such curve, though single readings can be large; an effect the other way counts as inactive or inconclusive.

Experiments:
[1] = A CellTox Green Cytotoxicity Assay to monitor cytotoxicity in HEK293 cells - 40 hour (AID 1224871); note: nearly all actives have a fitted effect of over 45% in size; note: potency is the fitted concentration of half-maximal effect
Method in brief: (§1)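 Homogeneous no-lysis format: HEK293 cell suspension mixed with CellTox Green reagent, seeded, incubated 5 h at 37 C/5% CO2, then dosed by pintool with compound in DMSO.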

[2] = qHTS RealTime-Glo MT Cell Viability Assay in HEK293 cells - 16 hour (AID 1224872); note: nearly all actives have a fitted effect of over 50% in size; note: potency is the fitted concentration of half-maximal effect; for activity change, negative = cytotoxicity: top concentration of the series differs between compounds
Method in brief: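 Assay medium contained NanoLuc luciferase plus cell-permeant prosubstrate, added with HEK293 cells at 600 cells/well. After 5 h at 37 C/5% CO2 compounds were added; plates stayed at 37 C for 40 h with serial luminescence reads.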

[3] = qHTS RealTime-Glo MT Cell Viability Assay in HepG2 cells - 8 hour (AID 1224873); note: nearly all actives have a fitted effect of over 55% in size
Method in brief: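 Real-time viability: cells seeded at 600 per well together with NanoLuc and cell-permeant prosubstrate, compounds added after 5 h incubation. Luminescence tracked at 0, 8, 16, 24, 32 and 40 h of exposure.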

[4] = A CellTox Green Cytotoxicity Assay to monitor cytotoxicity in HEK293 cells - 24 hour (AID 1224875); note: nearly all actives have a fitted effect of over 45% in size; note: potency is the fitted concentration of half-maximal effect; for activity change: series mostly up to about 77 µM
Method in brief: as §1

[5] = qHTS RealTime-Glo MT Cell Viability Assay in HepG2 cells - 32 hour (AID 1224877); note: nearly all actives have a fitted effect of over 55% in size; note: potency is the fitted concentration of half-maximal effect
Method in brief: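 qHTS, HepG2, 600 cells/well, RealTime-Glo (NanoLuc + prosubstrate) added with cells; 5 h preincubation; DMSO compound addition; 37 C; luminescence at 0/8/16/24/32/40 h.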

[6] = A CellTox Green Cytotoxicity Assay to monitor cytotoxicity in HepG2 cells - 24 hour (AID 1224878); note: nearly all actives have a fitted effect of over 45% in size; note: potency is the fitted concentration of half-maximal effect
Method in brief: (§2)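 Fluorescent DNA-binding dye, 600 HepG2 cells/well, 5 h preincubation then compound in DMSO; same plates read at 0–40 h, 37 C.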

[7] = A CellTox Green Cytotoxicity Assay to monitor cytotoxicity in HepG2 cells - 40 hour (AID 1224879); note: nearly all actives have a fitted effect of over 40% in size; note: potency is the fitted concentration of half-maximal effect
Method in brief: as §2

[8] = qHTS RealTime-Glo MT Cell Viability Assay in HEK293 cells - 0 hour (AID 1224880); note: top concentration of the series differs between compounds; nearly all actives have a fitted effect of over 45% in size
Method in brief: (§3)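 Measured as luminescence from the same continuously cultured HEK293 wells at successive time points (0, 8, 16, 24, 32, 40 h) after compound addition. Reagent present from seeding; dosing at 5 h; incubation 37 C.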

[9] = A CellTox Green Cytotoxicity Assay to monitor cytotoxicity in HepG2 cells - 16 hour (AID 1224876); note: nearly all actives have a fitted effect of over 45% in size; note: potency is the fitted concentration of half-maximal effect
Method in brief: as §2

[10] = qHTS RealTime-Glo MT Cell Viability Assay in HEK293 cells - 40 hour (AID 1224874); conditions: RealTime-Glo luminescence; max response: stronger effect = lower value; note: nearly all actives have a fitted effect of over 50% in size; note: potency is the fitted concentration of half-maximal effect
Method in brief: as §3

SMILES: C[C@@H]1C[C@H]2[C@@H]3CCC4=CC(=O)C=C[C@]4(C)[C@@]3(F)[C@@H](O)C[C@]2(C)[C@@]1(O)C(=O)CO
- Potency [1]: inactive
- Potency [2]: inactive
- Potency [3]: inactive
- Potency [4]: inactive
- Potency [5]: inactive
- Potency [6]: inactive
- Potency [7]: inactive
- Potency [8]: inactive

SMILES: CC(C)(C)C(=O)C(Oc1ccc(Cl)cc1)n1ccnc1 (centres undefined)
- Potency [1]: inactive
- Potency [2]: inactive
- Potency [3]: inactive
- Potency [4]: inactive
- Potency [9]: inactive
- Potency [5]: inactive
- Potency [6]: inactive
- Potency [7]: inactive
- Potency [8]: inactive

SMILES: CCC1(C)CC(=O)NC1=O (centres undefined)
- Potency [1]: inactive
- Potency [2]: inactive
- Potency [3]: inactive
- Potency [4]: inactive
- Potency [5]: inactive
- Potency [6]: inactive
- Potency [7]: inactive
- Potency [8]: inactive

SMILES: CO[C@H]1C=CO[C@@]2(C)Oc3c(C)c(O)c4c(O)c(c5c(c4c3C2=O)=NC2(CCN(CC(C)C)CC2)N=5)NC(=O)/C(C)=C\C=C/[C@H](C)[C@H](O)[C@@H](C)[C@@H](O)[C@@H](C)[C@H](OC(C)=O)[C@@H]1C
- Potency [1]: inactive
- Potency [2]: 42.7 µM (active)
- Potency [10]: 38.1 µM (active)
- Potency [4]: inactive
- Potency [9]: inactive
- Potency [7]: 47.9 µM (active)

SMILES: O=C(OCCOCCO)c1ccccc1Nc1cccc(C(F)(F)F)c1
- Potency [1]: 2.39 µM (active)
- Potency [2]: inactive
- Potency [3]: inactive
- Potency [4]: inactive
- Potency [5]: inactive
- Potency [8]: inactive

SMILES: NC(=O)N(O)[C@@H]1COc2cc(OCc3ccccc3)ccc21
- Potency [1]: inactive
- Potency [2]: inactive
- Potency [3]: inactive
- Potency [4]: inactive
- Potency [9]: inactive
- Potency [5]: inactive
- Potency [8]: inactive

SMILES: Cc1oc(C)c(C(=O)Nc2ccccc2)c1C
- Potency [1]: inactive
- Potency [2]: 34.7 µM (active)
- Potency [3]: inactive
- Potency [4]: inactive
- Potency [5]: inactive
- Potency [7]: inactive
- Potency [8]: inactive

SMILES: CC(CCc1ccc2c(c1)OCO2)NN (centres undefined)
- Potency [1]: inactive
- Potency [3]: inactive
- max response [10]: 6.86% (inactive)
- Potency [4]: inactive
- Potency [9]: inactive
- Potency [5]: inactive
- Potency [6]: inactive
- Potency [7]: inactive
- Potency [8]: inactive

SMILES: O=C(O)c1snc(Cl)c1Cl
- Potency [1]: inactive
- Potency [3]: inactive
- max response [10]: 13.2% (inactive)
- Potency [4]: inactive
- Potency [9]: inactive
- Potency [5]: inactive
- Potency [6]: inactive
- Potency [7]: inactive
- Potency [8]: inactive

SMILES: N#C/C(=C1/SC[C@@H](c2ccc(Cl)cc2Cl)S1)n1ccnc1
- Potency [1]: inactive
- Potency [2]: inactive
- max response [10]: -23.1% (inactive)
- Potency [4]: inactive
- Potency [9]: inactive
- Potency [5]: inactive
- Potency [6]: inactive
- Potency [7]: inactive
- Potency [8]: inactive

SMILES: CC1CC(O)CC(C)(C)C1 (centres undefined)
- Potency [1]: inactive
- Potency [2]: inactive
- Potency [3]: inactive
- Potency [4]: inactive
- Potency [9]: inactive
- Potency [5]: inactive
- Potency [6]: inactive
- Potency [7]: inactive
- Potency [8]: inactive

SMILES: O=C(CCCN1CCN(c2ccc(F)cc2)CC1)NC1c2ccccc2CSc2ccccc21 (centres undefined)
- Potency [1]: inactive
- Potency [2]: 19 µM (active)
- Potency [10]: 16.9 µM (active)
- Potency [4]: inactive
- Potency [5]: 23.9 µM (active)
- Potency [6]: 23.9 µM (active)
- Potency [7]: 23.9 µM (active)
- Potency [8]: inactive

SMILES: NC(=O)Nc1ccc(Cl)c(Cl)c1
- Potency [1]: inactive
- Potency [2]: inactive
- Potency [3]: inactive
- Potency [4]: inactive
- Potency [9]: inactive
- Potency [5]: inactive
- Potency [6]: inactive
- Potency [7]: inactive
- Potency [8]: inactive

SMILES: CC(=O)OCC(=O)[C@@]12OC(C)(C)O[C@@H]1C[C@H]1[C@@H]3C[C@H](F)C4=CC(=O)C=C[C@]4(C)[C@@]3(F)[C@@H](O)C[C@@]12C
- Potency [1]: 26.8 µM (active)
- Potency [2]: inactive
- Potency [3]: inactive
- Potency [9]: inactive
- Potency [5]: inactive
- Potency [6]: inactive
- Potency [7]: inactive

SMILES: CC1C2CC(CC2C2CCCC(O)C2)C1(C)C (centres undefined)
- Potency [1]: 49 µM (active)
- Potency [3]: inactive
- max response [10]: -15.9% (inactive)
- Potency [4]: 49 µM (active)
- Potency [9]: 38.9 µM (active)
- Potency [5]: inactive
- Potency [6]: 43.6 µM (active)
- Potency [7]: 43.6 µM (active)
- Potency [8]: inactive

SMILES: CC(=O)[C@H]1CC[C@H]2[C@@H]3C=CC4=CC(=O)CC[C@@]4(C)[C@@H]3CC[C@]12C
- Potency [1]: inactive
- Potency [2]: inactive
- Potency [3]: inactive
- Potency [4]: inactive
- Potency [9]: inactive
- Potency [5]: inactive
- Potency [7]: inactive
- Potency [8]: inactive

SMILES: Brc1cc(-c2ccc(Br)c(Br)c2Br)cc(Br)c1Br
- Potency [1]: inactive
- Potency [3]: inactive
- max response [10]: 4.87% (inactive)
- Potency [4]: inactive
- Potency [9]: inactive
- Potency [5]: inactive
- Potency [6]: inactive
- Potency [7]: inactive
- Potency [8]: inactive

SMILES: Cc1oncc1C(=O)Nc1ccc(C(F)(F)F)cc1
- Potency [1]: inactive
- Potency [3]: inactive
- Potency [4]: inactive
- Potency [9]: inactive
- Potency [5]: inactive
- Potency [7]: 54.9 µM (active) and inactive
- Potency [8]: inactive

SMILES: CCCCC/C(=C\c1ccccc1)CO
- Potency [1]: 43.1 µM (active)
- Potency [3]: inactive
- max response [10]: -12.8% (inactive)
- Potency [4]: 48.4 µM (active)
- Potency [5]: inactive
- Potency [6]: inactive
- Potency [7]: inactive
- Potency [8]: inactive

SMILES: C(=C\c1ccccc1)/CN1CCN(C(c2ccccc2)c2ccccc2)CC1
- Potency [1]: inactive
- Potency [3]: inactive
- Potency [4]: inactive
- Potency [9]: inactive
- Potency [5]: inactive
- Potency [6]: inactive
- Potency [8]: inactive

SMILES: CO/N=C1\CN(c2nc3c(cc2F)c(=O)c(C(=O)O)cn3C2CC2)CC1CN (centres undefined)
- Potency [1]: inactive
- Potency [3]: inactive
- max response [10]: 8.45% (inactive)
- Potency [4]: inactive
- Potency [9]: inactive
- Potency [5]: inactive
- Potency [6]: inactive
- Potency [7]: inactive
- Potency [8]: inactive

SMILES: CN1CCN(c2c(F)cc3c(=O)c(C(=O)O)cn4c3c2OCN4C)CC1
- cytotoxicity increase [1]: -7.47% [at 15.8 µM] (inactive)
- viability change, negative = cytotoxic [3]: 8.52% [at 15.8 µM] (inactive)
- max response [10]: 2.93% (inactive)
- activity change [4]: -4.87% [at 15.8 µM, stronger effect = higher value] (inactive)
- cytotoxicity increase [9]: -5.53% [at 15.8 µM] (inactive)
- activity change, negative = cytotoxic [5]: -0.186% [at 15.8 µM] (inactive)
- cytotoxicity [6]: -1.37% [at 15.8 µM] (inactive)
- cytotoxicity increase [7]: -7.78% [at 15.8 µM] (inactive)
- activity change, negative = cytotoxicity [8]: -2.72% [at 15.8 µM] (inactive)

SMILES: COc1ccc([C@@H]2Sc3ccccc3NC(=O)[C@@H]2O)cc1
- Potency [1]: inactive
- Potency [3]: inactive
- Potency [4]: inactive
- Potency [9]: inactive
- Potency [5]: inactive
- Potency [6]: inactive
- Potency [8]: inactive
